About 1,700 (3.3%) of roughly 52,000 compounds were called active. The list comes from a sample in which actives are over-represented; it also holds similar structures and randomly drawn compounds. A number with no mark means an inactive call. Rule as the data show it: active = survival mostly below about 52% (no sharp cut-off); inactive = mostly above about 56%.
Test system: Wild type
Assay: growth inhibition of S. aureus wild type versus tarO mutant, primary screen, teichoic acid synthesis inhibitors, RN4220, OD600 (AID 463173)
Details: S. aureus RN4220 wild type/DeltatarO growth, OD600, 18 h, hits give low values, screened at 18.75 µg/mL (by protocol)

Row | SMILES | survival
1 | CC1CCCCN1CCCNC(=O)c1ccc2c(c1)sc1nc(-c3ccc(F)cc3)cn12 (stereo not drawn) | 26%
2 | CCOc1ccccc1NC(=O)Cn1c(=O)n(-c2ccccc2)c(=O)c2c1c1cc(C)ccc1n2C | 84%
3 | COc1cc(C2Nc3ccccc3-c3cc(C)nn32)ccc1O (stereo not drawn) | 139%
4 | CCOc1ccccc1NC(=O)CN1C(=O)C2(SCC(=O)N2c2cccc(F)c2)c2ccccc21 (stereo not drawn) | 97%
5 | O=C(c1ccccc1)n1nc(-c2ccccc2)nc1NCc1ccc(F)cc1 | -4% (active)
6 | CN(C)c1ncnc(Cl)c1N | 101%
7 | CCOC(=O)c1cnc2c(C)c(C)ccc2c1NCCCCCO | 110%
8 | Cc1ccc(C)c(Cn2c(-c3cccs3)nc3ccccc32)c1 | 8% (active)
9 | Cc1cc(Cl)ccc1NC(=O)Cn1nc(C)c2c(C)n(-c3ccccc3)nc2c1=O | 45%
10 | COc1ccc(C(C)=O)cc1CSc1nc(NCc2ccccc2)c2ccccc2n1 | 85%
11 | COc1ccc(N2CCN(C(c3ccccc3)c3nnc(-c4ccccc4Cl)o3)CC2)cc1 (stereo not drawn) | 22%
12 | CCOC(=O)c1cnc2ccc(OC)cc2c1NCCc1ccccc1 | 0% (active)
13 | COc1cccc(OC)c1Cn1nnc2c(=O)[nH]c(C3CCN(C(=O)c4ccccc4)CC3)nc21 | 76%
14 | CCc1nn2c(=O)cc(COC(=O)c3cccc(NC(=O)c4ccccc4C)c3)nc2s1 | 91%
15 | CCCCC(=O)Nc1nnc(SCc2cc(=O)n3cc(C)ccc3n2)s1 | 63%
16 | Cc1ccc(Nc2nc3nonc3n3cnnc23)cc1Cl | 88%
17 | O=C(NC1CCCCC1)c1ccc(Cn2c(SCc3ccc(F)cc3)nc3cccnc32)cc1 | 0% (active)
18 | CCn1c2ccccc2c2cc(CN3CCN(Cc4ccccc4Cl)CC3)ccc21 | 1% (active)
19 | Cc1cccc(CS(=O)(=O)c2ncc(Cl)c(C(=O)NCc3ccccc3)n2)c1 | 27%
20 | CCSc1nc2ccccc2c(OCc2cc(C(=O)OC)ccc2OC)c1C(=O)OC | -15% (active)
21 | CCn1c2c(c(=O)n3ncc(C(=O)Nc4ccc(F)cc4Cl)c13)CN(Cc1ccc(OC)cc1)CC2 | 14% (active)
22 | CCC(CO)NC(=O)C(=O)Nc1c2c(nn1-c1ccc(F)cc1)CSC2 (stereo not drawn) | 87%

Row | SMILES | survival
23 | Cc1cccc(NC(=O)C(=O)NCCc2csc(-c3ccc(F)cc3)n2)c1C | 75%
24 | CCCOc1cccc(C2c3c(-c4ccccc4O)n[nH]c3C(=O)N2Cc2ccco2)c1 (stereo not drawn) | 11% (active)
25 | O=C(Cn1c(=O)sc2ccccc21)Nc1ccc(O)cc1 | 103%
26 | O=C(NCc1nc2ccccc2n1Cc1ccccc1Cl)c1ccccc1 | 90%
27 | Cc1nc2ccn(Cc3cccs3)c(=O)c2cc1C(=O)NCc1ccc(Br)cc1 | 82%
28 | COc1ccc(CCNC(=O)CSc2nc3ccccc3nc2Cc2ccc(C)cc2)cc1OC | 52%
29 | COc1ccc(C2=C(C)C(=NCc3ccc(OC(C)C)cc3)NS2(=O)=O)cc1 | 86%
30 | CCOC(=O)c1cc(-c2ccccc2)n(CCC(=O)NCCc2ccccc2)c1C | -2% (active)
31 | Cc1c(Cl)cccc1-c1ccc(C(=O)Nc2ccc3oc(-c4cccnc4)nc3c2)o1 | 79%
32 | CCc1ccc(Cn2c(CNS(=O)(=O)c3ccc(Cl)s3)nc3cccnc32)cc1 | 53%
33 | Cc1n[nH]c(=S)n1CC(=O)N1c2ccccc2CCc2ccccc21 | 102%
34 | O=C(c1ccco1)n1nc(-c2ccc(Cl)cc2)nc1NCc1ccc(F)cc1 | 70%
35 | O=C(Nc1ccccc1C(F)(F)F)c1cc(-c2ccc3c(c2)OCCO3)on1 | 113%
36 | Cc1ccc(-c2noc(CCC(=O)N(C)c3ccccc3F)n2)cc1 | 4% (active)
37 | COc1ccc(CNC(=O)CN2C(=O)CCn3nc(-c4cn(C)c5ccccc45)cc32)cc1 | 80%
38 | CCC(=O)N1CCc2cc(S(=O)(=O)NC(CC(C)C)C(=O)Nc3ccc(CC)cc3)ccc21 (stereo not drawn) | 84%
39 | CCc1nnc(NC(=O)c2cc(=O)c3cc(C)c(C)cc3o2)s1 | 74%
40 | O=C(NCc1ccc2c(c1)CCN2C(=O)c1ccc(Cl)cc1)c1cccc(F)c1 | 55%
41 | O=C(NCCCN1CCN(c2ccccc2F)CC1)c1sc2ncccc2c1-n1cccc1 | 81%
42 | CCc1ccc(C2NC(=O)c3[nH]nc(-c4cccc(OC)c4)c32)cc1 (stereo not drawn) | 74%
43 | CSc1ccc(CCNC(=O)c2cnn(-c3ccccc3)c2-n2cccc2)cc1 | 9% (active)
44 | O=C1C2=C(Nc3ccccc3SC2c2ccccc2C(F)(F)F)c2ccccc21 (stereo not drawn) | 11% (active)

Row | SMILES | survival
45 | Cc1cccc(NC(=O)CCn2cnnn2)c1C | 71%
46 | CCSc1nc2ccccc2c(OCc2ccccc2Cl)c1C(=O)OC | 75%
47 | Cc1ccc(OCCCC(=O)Nc2sc3c(c2C(N)=O)CCCC3)cc1 | 57%
48 | CCN(C(=O)C(NS(=O)(=O)c1cccc2nsnc12)c1ccccc1)c1ccccc1 (stereo not drawn) | 117%
49 | COc1cccc(C2C=C(c3ccc(C)cc3)Nc3c(C(=O)Nc4ccc(F)cc4)cnn32)c1OC (stereo not drawn) | -3% (active)
50 | CC(C)(C)C(=O)Nc1nnc2n1CCS2 | 77%
51 | O=C(Nc1ccc(N2CCN(c3ccc(F)cc3)CC2)c(C(=O)O)c1)c1ccccc1F | 76%
52 | CCNC(=O)c1sc2ccccc2c1Cl | 124%
53 | CCCc1nn2c(=O)cc(COC(=O)c3cccc(NC(=O)COc4ccc(F)cc4)c3)nc2s1 | 80%
54 | Oc1c(C(c2ccc(F)cc2)N2CCN(Cc3ccccc3)CC2)sc2nc(-c3ccco3)nn12 (stereo not drawn) | 89%
55 | O=C(CSCc1cc(=O)c2ccccc2[nH]1)Nc1cccc(C(F)(F)F)c1 | 124%
56 | CCOc1ccc(OC(=O)c2c(-c3ccccc3Cl)noc2C)cc1 | 59%
57 | COc1ccc(OC)c(-n2cnc3cc(C(=O)NC4CCCC4)ccc32)c1 | 72%
58 | Cc1ccc(NC(=O)c2c(C)nc3sc(C(=O)Nc4ccc(F)cc4)c(N)c3c2-c2ccccc2Cl)c(C)c1 | 65%
59 | Cc1c(Cl)cccc1NC(=O)c1cc2nc(-c3ccc4c(c3)OCO4)cc(C(F)(F)F)n2n1 | 76%
60 | CCOC(=O)c1ccn(-c2nc(-c3cccc(OC)c3)cc(C(F)(F)F)n2)n1 | 48%
61 | S=c1nc[nH]c2c1oc1ccccc12 | 96%
62 | CCc1nc2c(cnn2-c2ccc(C)cc2)c(=O)n1Cc1ccccc1 | 22%
63 | CC1CCc2nc3ncn(Cc4ccc(Cl)cc4)c(=O)c3cc2C1 (stereo not drawn) | 80%
64 | COCCCNC(=O)CSC1=Nc2ccccc2C2=NC(CCC(=O)NCc3ccccc3OC)C(=O)N12 (stereo not drawn) | 73%
65 | COc1ccc2c(c1)Cc1sc(NC(=O)c3cccc(F)c3)nc1-2 | 69%
66 | CC(O)c1nc2ccccc2n1Cc1ccccc1 (stereo not drawn) | 100%

Row | SMILES | survival
67 | COc1ccc(N2C(=O)CSC23C(=O)N(Cc2ccccc2F)c2ccccc23)cc1Cl (stereo not drawn) | 68%
68 | CCOc1ccc(-c2ncccc2O)cc1 | 106%
69 | O=C(Nc1ccccc1Cl)c1ccc(F)c(S(=O)(=O)NCc2ccc(Cl)c(Cl)c2)c1 | 69%
70 | Cc1nc2sc(C(=O)Nc3ccc(F)cc3)c(N)c2c(-c2ccc(Br)cc2)c1C(=O)Nc1ccc(Cl)cc1 | 88%
71 | CCC(C(=O)Nc1nnc2n1CCS2)c1ccccc1 (stereo not drawn) | 66%
72 | COc1ccccc1Cn1cc(C(=O)c2ccccc2)c(=O)c2cc(OC)c(OC)cc21 | 10% (active)
73 | CCOC(=O)c1ccccc1NC(=O)Cn1c(=O)n(Cc2ccccc2)c(=O)c2c(C)c(C)sc21 | 90%
74 | COc1ccc(C2C(=O)N(C3CCCCCC3)CC(=O)N2Cc2ccc(C)cc2)cc1 (stereo not drawn) | 75%
75 | Cn1ncc2c(NCc3ccc(Cl)cc3)ncnc21 | 75%
76 | O=C(NC1CCCCCC1)c1ccc(CS(=O)c2ccc(Br)cc2)o1 (stereo not drawn) | 94%
77 | O=C(c1nc(-c2ccc(Cl)cc2)n2c1CCCCC2)N1CCN(c2ccccc2F)CC1 | 68%
78 | CCSc1nsc(NC(=O)Nc2cccc(F)c2)n1 | 0% (active)
79 | CCOC(=O)c1c(Nc2ccc(C)c(C)c2)nnc(-c2ccccc2)c1-c1ccccc1 | 0% (active)
80 | COc1ccc(-n2c(SCC(=O)Nc3ccc4c(c3)OCO4)nc3c([nH]c4ccccc43)c2=O)cc1 | 81%
81 | Cc1nn(C)c(C)c1NC(=O)CSc1nccc(-c2ccc(Cl)cc2)n1 | 100%
82 | Cc1cccc(Nc2sc(C(=O)c3ccc(Cl)cc3)c(N)c2C(N)=O)c1 | 45%
83 | CCc1ccccc1N(CC)C(=O)c1cc2c(s1)-c1ccccc1SC2 | -1% (active)
84 | Cc1c(Cl)cccc1NC(=O)CSc1nc2ncccc2o1 | 1% (active)
85 | COC(=O)c1ccc(NS(=O)(=O)c2c(C)nc3sccn3c2=O)cc1 | 85%
86 | CCn1cc(S(=O)(=O)c2ccccc2)c(=O)c2cc(F)c(F)cc21 | 82%
87 | CCc1ccc2ncc3c(-c4ccccc4)nn(-c4ccccc4)c3c2c1 | 7% (active)
88 | CCOC(=O)NNC(=O)C1CCC(C)CC1 (stereo not drawn) | 64%

From PubChem BioAssay AID463173 (ICCB-Longwood Screening Facility, Harvard Medical School, 2010)
